From paper PMC4552634, “A New Set of Chemical Starting Points with Plasmodium falciparum Transmission-Blocking Potential for Antimalarial Drug Discovery” (PLoS ONE, 2015)
In all, about 13,000 compounds went through this assay and about 3,200 (25%) showed an effect of 50% or more. This is one part of the list.

Each molecule was assayed on P. falciparum stage V gametocytes. Settings: 48 h, 5 µM; inhibitor.
Parameters: BacTiter-Glo ATP luminescence viability of purified stage V gametocytes in 384-well plates, per cent inhibition versus DMSO

| SMILES | % Inhibition [%] |
| --- | --- |
| O=S(=O)(NCCN1CCCC1)c1ccc(-c2cccc(CNCCc3cccs3)c2)s1 [TCMDC-132376] | 19.55 |
| CN(C)CC(=O)Nc1ccc(Nc2nccc(NCC(O)c3ccccc3)n2)cc1 (stereo not shown) [TCMDC-136466] | -80.24 |
| O=C(NCC1CC1)C1CCN(C(c2ccc(Cl)cc2)c2ccc(Cl)cc2)CC1 [TCMDC-135522] | -2.377 |
| Nc1cccc(CNCc2ccc(-c3cccc(-c4nc5ccc(F)cc5[nH]4)c3)cc2)c1 [TCMDC-132937] | -46.54 |
| COc1cc2nc(NCCc3ccccc3)nc(NCc3nccs3)c2cc1OC [TCMDC-135436] | 24.41 |
| COc1ccccc1CCNC(=O)c1cc(Br)cc(N2CCN(c3ccncc3)CC2)c1 [TCMDC-135148] | -33.58 |
| COc1ccc2nccc(N3CCC(NCCNCc4ccc5c(n4)NC(=O)CO5)C3)c2n1 (stereo not shown) [TCMDC-134548] | 51.99 |
| Nc1c2ccccc2nc2cc(C(F)(F)F)ccc12 [TCMDC-142006] | 51.79 |
| O=C(Nc1ccc(-c2cccc(-c3nc4ccccc4[nH]3)c2)cc1)c1cnn2cccnc12 [TCMDC-136863] | -40.98 |
| Cc1cccc2nc(-c3ccc(-c4ccc(NC(=O)NCc5ccccc5)cc4)s3)[nH]c12 [TCMDC-133156] | 6.679 |
| Cc1cc(CNCCCCCNCc2ccc(Cl)cc2)ccc1O [TCMDC-140411] | 48.45 |
| S=C(NN=Cc1ccccn1)NC1CC2C=CC1C2 (stereo not shown) [TCMDC-125752] | 132.2 |
| CS(=O)(=O)Cc1cccc(Nc2ncc(Cl)c(Nc3cccnc3C(N)=O)n2)c1 [TCMDC-134166] | -54.44 |
| C=CCN1C(=O)c2[nH]nc(-c3cc(C)c(C)cc3O)c2C1c1cccc(Br)c1 (stereo not shown) [TCMDC-124621] | 9.594 |
| COc1cccc(-c2nn(C)c3sc(C(=O)NCCN4CCN(c5ccccc5F)CC4)cc23)c1 [TCMDC-123585] | -24.43 |
| Cc1nc(/N=C(\N)NC(=O)NC2CCCCC2)nc2ccccc12 [TCMDC-123808] | 133.5 |
| Cc1ccc(C)c(NC(=O)NCCNc2ccnc(Nc3ccc(F)cc3)n2)c1 [TCMDC-133638] | 7.929 |
| Cc1cccc2nc(-c3cccc(-c4cccc(CN5CCN(c6ccc(C#N)cn6)CC5)c4)c3)[nH]c12.O=C(O)C(F)(F)F [TCMDC-133118] | 18.89 |
| CCN(CC)CCN(Cc1ccc(-c2ccc(C(F)(F)F)cc2)cc1)C(=O)Cn1c(CCc2cc(F)cc(F)c2)nc(=O)c2ccccc21 [TCMDC-140956] | 70.83 |
